Our source for the outcome and AC50 values is PubChem BioAssay (EPA / NIEHS).

Molecules are shown by their SMILES. Activity calls are given as the source filed them. The calls were made as follows: active = hit-call score of the fitted dose curve at least 0.9, where 1 is the maximum; inactive = score below 0.9.

The nature of assay [1]: CEETOX_H295R_DOC: CeeTox H295R High-throughput Steroidogenesis Assay for DOC (AID 2283439). The conditions noted are these: actives raise or lower the signal. Put shortly:
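Secreted DOC was quantified from H295R media by HPLC-MS/MS after 48 h chemical exposure following 48 h forskolin (10 uM) prestimulation. Values were fitted in both directions relative to DMSO, the negative control and baseline.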

Assay [2] is described as follows: CEETOX_H295R_ESTRADIOL: CeeTox H295R High-throughput Steroidogenesis Assay for Estradiol (AID 2283440).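 Also: estradiol secreted into medium quantified by LC-MS/MS after dansyl derivatisation.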 As to conditions: actives raise or lower the signal. Put shortly: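 H295R adrenocortical cells were prestimulated with 10 uM forskolin for 48 h, then exposed to test chemical in 0.1% DMSO for 48 h. Medium estradiol was extracted with MTBE, dansyl-derivatized and quantified by HPLC-MS/MS; bidirectional fit versus DMSO.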

The nature of assay [3]: CEETOX_H295R_ESTRONE: CeeTox H295R High-throughput Steroidogenesis Assay for Estrone (AID 2283441).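 Also: estrone secreted into medium measured by LC-MS/MS after dansyl derivatization.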 The conditions noted are these: actives raise or lower the signal. The essentials: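 H295R cells; 48 h forskolin (10 uM) prestimulation; 48 h compound exposure, 0.1% DMSO final. Medium estrone: MTBE extraction, dansyl derivatization, HPLC-MS/MS. Bidirectional fit vs DMSO.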

Assay [4] is described as follows: CEETOX_H295R_PROG: CeeTox H295R High-throughput Steroidogenesis Assay for Progesterone (PROG) (AID 2283442). As to conditions: actives raise or lower the signal. The essentials:
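H295R human adrenal cells were prestimulated with 10 uM forskolin for 48 h, then exposed to test chemical (0.1% DMSO final) for 48 h. Medium progesterone was MTBE-extracted and quantified by HPLC-MS/MS, with bidirectional fitting against DMSO.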

Read-out in assay [5]: Tumor necrosis factor receptor superfamily member 6 (Homo sapiens) (UniProt P25445)
Put plainly: LTEA_HepaRG_FAS: Life Technologies and Expression Analysis (LTEA) Assay for Fas cell surface death receptor (FAS) using HepaRG (AID 2283447). As to conditions: mRNA level, 48 h; actives raise or lower the signal. Put shortly:
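Differentiated HepaRG cells in serum-free induction medium were exposed 48 h to 8 half-log concentrations up to 100 uM in 0.5% DMSO, in duplicate. FAS mRNA was measured by qRT-PCR normalised to ACTB, GAPDH and POLR2A; bidirectional fit versus DMSO.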

Read-out in assay [6]: Fatty acid synthase (Homo sapiens) (UniProt P49327)
Briefly: LTEA_HepaRG_FASN: Life Technologies and Expression Analysis (LTEA) Assay for Fatty Acid Synthase (FASN) using HepaRG (AID 2283448). The conditions noted are these: mRNA level, 48 h; actives raise or lower the signal. Put shortly:
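Transcript-level assay: HepaRG liver cells are treated for 48 h across an eight-point range topping at 100 uM, and FASN mRNA, normalized to three housekeeping genes, is compared with DMSO controls in both directions.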

Read-out in assay [7]: Cyclin D2 (CCND2), CCND2 (gene 894)
Briefly: LTEA_HepaRG_CCND2: Life Technologies and Expression Analysis (LTEA) Assay for Cyclin D2 (CCND2) using HepaRG (AID 2283449).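 Also: CCND2 transcript measured by TaqMan qRT-PCR and normalised to three housekeeping genes.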 As to conditions: mRNA level, 48 h; actives raise or lower the signal. The essentials: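 Chemicals in 0.5% DMSO, eight half-log concentrations from 100 uM top, were applied in duplicate for 48 h to human HepaRG cells in serum-free induction medium. CCND2 mRNA by TaqMan qRT-PCR, normalised to ACTB/GAPDH/POLR2A; bidirectional fit versus DMSO.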

Read-out in assay [8]: Cyclin Dependent Kinase Inhibitor 1A (CDKN1A), CDKN1A (gene 1026)
Put plainly: LTEA_HepaRG_CDKN1A: Life Technologies and Expression Analysis (LTEA) Assay for Cyclin Dependent Kinase Inhibitor 1A (CDKN1A) using HepaRG (AID 2283450). As to conditions: mRNA level, 48 h; actives raise or lower the signal. Put shortly:
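Differentiated human HepaRG cells, pre-cultured 48 h, were exposed in duplicate for 48 h in serum-free induction medium to eight half-log concentrations up to 100 uM (0.5% DMSO). CDKN1A mRNA was measured by qRT-PCR, normalized to ACTB/GAPDH/POLR2A, bidirectionally fitted versus DMSO.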

Read-out in assay [9]: catalase (CAT), CAT (gene 847)
Put plainly: LTEA_HepaRG_CAT: Life Technologies and Expression Analysis (LTEA) Assay for catalase (CAT) using HepaRG (AID 2283452). As to conditions: mRNA level, 48 h; actives raise or lower the signal. The essentials: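 HepaRG cells in serum-free induction medium, 0.5% DMSO vehicle, exposed 48 h in duplicate over 8 half-log concentrations from 100 uM. CAT mRNA measured by qRT-PCR, normalized to ACTB, GAPDH, POLR2A; bidirectional fit versus DMSO.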

Read-out in assay [10]: flavin-containing dimethylaniline monooxygenases 3 (FMO3), FMO3 (gene 2328)
Put plainly: LTEA_HepaRG_FMO3: Life Technologies and Expression Analysis (LTEA) Assay for flavin-containing dimethylaniline monooxygenases 3 (FMO3) using HepaRG (AID 2283453). As to conditions: mRNA level, 48 h; actives raise or lower the signal. The essentials: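 HepaRG, 48 h exposure, 8-pt half-log series from 100 uM, 0.5% DMSO vehicle, duplicates; FMO3 transcript by Fluidigm TaqMan qRT-PCR, housekeeping-normalized; gain/loss fit vs DMSO.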

Read-out in assay [11]: Cytochrome P450 (CYP1A1), CYP1A1 (gene 1543)
Put plainly: LTEA_HepaRG_CYP1A1: Life Technologies and Expression Analysis (LTEA) Assay for Cytochrome P450 (CYP1A1) using HepaRG (AID 2283454). As to conditions: mRNA level, 48 h; actives raise or lower the signal. The essentials: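 Differentiated HepaRG cells in serum-free induction medium were exposed in duplicate for 48 h to eight half-log concentrations up to 100 uM in 0.5% DMSO. CYP1A1 mRNA was quantified by TaqMan qRT-PCR, normalized to ACTB, GAPDH and POLR2A.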

Read-out in assay [12]: CFLAR gene, CFLAR (gene 8837)
Briefly: LTEA_HepaRG_CFLAR: Life Technologies and Expression Analysis (LTEA) Assay for CFLAR gene using HepaRG (AID 2283455). The conditions noted are these: mRNA level, 48 h; actives raise or lower the signal. Put shortly:
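Differentiated HepaRG cells in serum-free induction medium were exposed 48 h in duplicate to eight half-log concentrations up to 100 uM in 0.5% DMSO; mRNA measured by TaqMan qRT-PCR, normalized to ACTB, GAPDH, POLR2A; bidirectional fitting versus DMSO.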

Read-out in assay [13]: Forkhead box O1 (FOXO1), FOXO1 (gene 2308)
Briefly: LTEA_HepaRG_FOXO1: Life Technologies and Expression Analysis (LTEA) Assay for Forkhead box O1 (FOXO1) using HepaRG (AID 2283456). The conditions noted are these: mRNA level, 48 h; actives raise or lower the signal. Put shortly:
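Differentiated HepaRG cells, in serum-free induction medium with 0.5% DMSO, exposed 48 h in duplicate to 8-point half-log series from 100 uM. FOXO1 mRNA measured by TaqMan qRT-PCR, normalized to ACTB, GAPDH, POLR2A; bidirectional fit versus DMSO.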

The nature of assay [14]: CEETOX_H295R_TESTO: CeeTox H295R High-throughput Steroidogenesis Assay for Testosterone (TESTO) (AID 2283457). As to conditions: actives raise or lower the signal. The essentials: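 H295R human adrenal cells in DMEM/F12 with ITS+ and Nu-Serum, exposed to chemicals for 48 h. Testosterone in medium measured by MTBE extraction, reverse-phase HPLC-MS/MS; bidirectional fit versus DMSO baseline. MTT viability checked in same wells.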

Read-out in assay [15]: growth arrest and DNA damage 45 (GADD45A), GADD45A (gene 1647)
Briefly: LTEA_HepaRG_GADD45A: Life Technologies and Expression Analysis (LTEA) Assay for growth arrest and DNA damage 45 (GADD45A) using HepaRG (AID 2283458). The conditions noted are these: mRNA level, 48 h; actives raise or lower the signal. The essentials: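 Human HepaRG liver cells are treated in duplicate for 48 h with chemicals in 0.5% DMSO, highest concentration 100 uM. Expression is read by qRT-PCR and analyzed in both directions against vehicle.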

Read-out in assay [16]: Forkhead box O3 (FOXO3), FOXO3 (gene 2309)
Put plainly: LTEA_HepaRG_FOXO3: Life Technologies and Expression Analysis (LTEA) Assay for Forkhead box O3 (FOXO3) using HepaRG (AID 2283459). As to conditions: mRNA level, 48 h; actives raise or lower the signal. The essentials:
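Differentiated human HepaRG cells, 48 h post-plating, exposed in duplicate for 48 h in serum-free induction medium; 8-point half-log series from 100 uM in 0.5% DMSO. FOXO3 mRNA by TaqMan qRT-PCR, normalized to ACTB/GAPDH/POLR2A; bidirectional fit versus DMSO.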

Read-out in assay [17]: ABC Transporter (ABCB1), ABCB1 (gene 5243)
Briefly: LTEA_HepaRG_ABCB1: Life Technologies and Expression Analysis (LTEA) Assay for ABC Transporter (ABCB1) using HepaRG (AID 2283460). The conditions noted are these: mRNA level, 48 h; actives raise or lower the signal. The essentials: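 HepaRG cells exposed in duplicate for 48 h in serum-free induction medium to eight half-log concentrations up to 100 uM in 0.5% DMSO. ABCB1 mRNA quantified by qRT-PCR, normalised to ACTB, GAPDH and POLR2A; fitted bidirectionally versus DMSO.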

Read-out in assay [18]: growth arrest and DNA damage 45 (GADD45B), GADD45B (gene 4616)
Put plainly: LTEA_HepaRG_GADD45B: Life Technologies and Expression Analysis (LTEA) Assay for growth arrest and DNA damage 45 (GADD45B) using HepaRG (AID 2283461). The conditions noted are these: mRNA level, 48 h; actives raise or lower the signal. Put shortly: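 Differentiated HepaRG cells, plated 48 h then switched to serum-free induction medium, were exposed 48 h in duplicate to eight half-log concentrations from 100 uM in 0.5% DMSO; mRNA quantified by qRT-PCR, normalized to ACTB/GAPDH/POLR2A, bidirectional fit versus DMSO.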

Read-out in assay [19]: ABC Transporter (ABCC3), ABCC3 (gene 8714)
Put plainly: LTEA_HepaRG_ABCC3: Life Technologies and Expression Analysis (LTEA) Assay for ABC Transporter (ABCC3) using HepaRG (AID 2283462). The conditions noted are these: mRNA level, 48 h; actives raise or lower the signal. The essentials: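 HepaRG cells in serum-free induction medium were exposed for 48 h in duplicate to 8-point half-log concentrations topping at 100 uM in 0.5% DMSO. ABCC3 mRNA was measured by qRT-PCR normalized to ACTB, GAPDH and POLR2A, with bidirectional fitting versus DMSO.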

Chain of Fatty acid synthase (Homo sapiens) (P49327 whole entry, looked up): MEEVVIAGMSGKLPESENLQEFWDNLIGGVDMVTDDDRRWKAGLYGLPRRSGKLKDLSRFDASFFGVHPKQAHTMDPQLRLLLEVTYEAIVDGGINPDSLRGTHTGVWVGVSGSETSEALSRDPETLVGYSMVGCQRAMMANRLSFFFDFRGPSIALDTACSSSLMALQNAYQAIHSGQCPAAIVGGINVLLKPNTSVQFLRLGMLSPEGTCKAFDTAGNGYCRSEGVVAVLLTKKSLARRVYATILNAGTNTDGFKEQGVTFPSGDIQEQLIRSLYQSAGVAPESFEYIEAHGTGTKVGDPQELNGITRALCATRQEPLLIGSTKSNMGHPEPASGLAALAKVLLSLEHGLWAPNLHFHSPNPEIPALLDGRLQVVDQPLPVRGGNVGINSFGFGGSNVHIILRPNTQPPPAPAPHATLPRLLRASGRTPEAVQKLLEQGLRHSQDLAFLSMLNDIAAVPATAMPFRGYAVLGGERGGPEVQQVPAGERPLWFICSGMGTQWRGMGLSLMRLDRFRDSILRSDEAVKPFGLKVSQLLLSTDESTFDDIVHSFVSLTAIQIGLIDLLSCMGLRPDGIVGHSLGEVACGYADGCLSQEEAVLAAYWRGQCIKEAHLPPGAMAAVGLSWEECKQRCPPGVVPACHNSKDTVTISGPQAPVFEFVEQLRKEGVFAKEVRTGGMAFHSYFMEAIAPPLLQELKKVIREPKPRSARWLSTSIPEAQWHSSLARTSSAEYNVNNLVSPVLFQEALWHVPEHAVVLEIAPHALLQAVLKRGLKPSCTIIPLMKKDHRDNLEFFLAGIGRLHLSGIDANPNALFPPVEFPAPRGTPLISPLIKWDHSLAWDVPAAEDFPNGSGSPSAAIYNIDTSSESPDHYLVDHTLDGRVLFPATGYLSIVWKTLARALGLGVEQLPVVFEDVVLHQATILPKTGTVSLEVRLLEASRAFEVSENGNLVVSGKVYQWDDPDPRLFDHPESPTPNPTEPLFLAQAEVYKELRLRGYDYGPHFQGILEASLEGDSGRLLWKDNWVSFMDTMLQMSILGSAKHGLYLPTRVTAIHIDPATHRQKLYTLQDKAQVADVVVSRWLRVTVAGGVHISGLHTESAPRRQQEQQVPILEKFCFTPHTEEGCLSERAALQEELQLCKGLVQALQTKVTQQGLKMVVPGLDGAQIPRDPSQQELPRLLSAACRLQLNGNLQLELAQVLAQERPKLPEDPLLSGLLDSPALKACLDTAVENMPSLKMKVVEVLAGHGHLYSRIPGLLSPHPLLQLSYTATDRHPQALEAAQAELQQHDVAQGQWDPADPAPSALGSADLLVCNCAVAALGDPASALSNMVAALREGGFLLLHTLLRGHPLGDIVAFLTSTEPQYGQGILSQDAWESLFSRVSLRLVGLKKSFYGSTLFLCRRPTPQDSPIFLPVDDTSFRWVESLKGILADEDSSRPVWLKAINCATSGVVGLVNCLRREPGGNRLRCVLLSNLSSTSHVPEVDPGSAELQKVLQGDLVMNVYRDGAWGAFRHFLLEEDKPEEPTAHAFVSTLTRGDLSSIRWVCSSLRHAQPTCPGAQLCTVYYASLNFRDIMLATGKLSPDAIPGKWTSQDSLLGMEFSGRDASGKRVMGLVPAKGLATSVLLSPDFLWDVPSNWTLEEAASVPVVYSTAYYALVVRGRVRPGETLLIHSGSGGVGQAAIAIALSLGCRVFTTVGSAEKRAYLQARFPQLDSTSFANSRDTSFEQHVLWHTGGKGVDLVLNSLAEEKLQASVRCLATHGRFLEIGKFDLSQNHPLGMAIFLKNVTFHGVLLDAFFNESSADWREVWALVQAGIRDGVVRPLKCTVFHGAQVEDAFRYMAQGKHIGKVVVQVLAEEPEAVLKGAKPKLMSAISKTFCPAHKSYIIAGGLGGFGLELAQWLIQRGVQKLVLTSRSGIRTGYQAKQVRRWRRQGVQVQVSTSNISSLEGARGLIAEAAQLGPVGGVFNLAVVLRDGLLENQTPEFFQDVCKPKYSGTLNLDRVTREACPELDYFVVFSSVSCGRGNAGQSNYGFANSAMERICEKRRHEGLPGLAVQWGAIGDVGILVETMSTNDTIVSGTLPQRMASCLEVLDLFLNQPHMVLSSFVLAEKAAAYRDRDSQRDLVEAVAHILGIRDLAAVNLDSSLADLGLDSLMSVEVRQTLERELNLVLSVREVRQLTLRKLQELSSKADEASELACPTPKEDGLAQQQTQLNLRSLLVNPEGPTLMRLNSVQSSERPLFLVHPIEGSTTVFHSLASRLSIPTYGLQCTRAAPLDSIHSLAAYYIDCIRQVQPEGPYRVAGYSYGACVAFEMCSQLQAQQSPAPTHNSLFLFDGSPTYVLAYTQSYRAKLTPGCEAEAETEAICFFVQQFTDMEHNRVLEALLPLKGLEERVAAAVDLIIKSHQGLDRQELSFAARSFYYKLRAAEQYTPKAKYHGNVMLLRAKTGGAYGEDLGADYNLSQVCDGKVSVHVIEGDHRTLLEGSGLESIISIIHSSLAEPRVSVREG

A word on the AC50: it is the concentration giving half of the maximal activity seen. As to `O=[N+]([O-])c1c(Cl)c(Cl)c(Cl)c(Cl)c1Cl`, the compound was classed as inactive in assay [1], in [2], in [3], in [4], in assay [5] and in [6]. The compound was classed as inactive in [7], in assay [8], in assay [9], in [10], in assay [12] and in assay [13]. Besides, the compound was classed as inactive in assay [14], in assay [15], in assay [16], in assay [17] and in assay [19]. Moreover, the AC50 in assay [11] was 81.3 µM (active); in assay [18], 60.7 µM (active).

Take `CC(C)(C)C(O)/C(=C\c1ccc(Cl)cc1Cl)n1cncn1` (configuration not stated): the compound was classed as inactive in assay [1], in assay [2], in assay [3], in assay [4], in [5] and in [7]. The compound was called inactive in assay [15] and in [19]. Further, the AC50 in assay [6] is 80.6 µM (active); in [8], 27.5 µM (active); in assay [9], 27.3 µM (active); in [10], 33.8 µM (active); in assay [11], 9.3 µM (active); in [12], 76.6 µM (active). Further, the AC50 in assay [13] is 89.4 µM (active); in assay [16] it was 82.3 µM (active); in [17], 84.4 µM (active); in assay [18], 87.1 µM (active).
